High-throughput results as filed in PubChem BioAssay.
Rows were chosen to be rich in hits. Some 21% of all compounds tested hit in one or more screens of this group.
Pf growth 48h = inhibits P. falciparum growth in the first generation, 48 h. P. falciparum luciferase growth in erythrocytes, 48 h. Potency, µM (titrated, usually from 28.7 µM), for inactives: at the top dose activity change, negative = inhibition, most hits filed as inhibitors. 5.9% of 310,000 active. AID 504832; further: potency means the concentration at half of the fitted maximal effect; on the % scale 0 is the no-effect control and ±100 the full control effect
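A one-generation exposure of luciferase-tagged malaria parasites in RPMI 1640/Albumax erythrocyte culture, 37 C and 5% CO2. Inhibition is inferred from decreased luminescence after adding detection reagent.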
AMA1 RON2 block = inhibitors of Plasmodium falciparum AMA1-RON2 interaction; AlphaScreen AMA1-biotinylated RON2 peptide binding; Potency, µM (doses to about 58.2 µM), for inactives: at the highest dose activity change, negative = inhibition, hits mostly inhibitors; 0.2% of 360,000 active; AID 720542;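 further: potency means the concentration at half of the fitted maximal effect; 0% = vehicle wells and -100% = peptide control; nearly all actives have a fitted effect of over 45% in size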
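AMA1 (3D7) with his tag at 25 nM final met compounds first, then biotinylated RON2 peptide at 25 nM; detection used donor plus acceptor beads, 10 µg/mL apiece, read by AlphaScreen after 30 min at room temperature.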
CHX counter = counter-screen hit for Shiga toxin inhibitors, cycloheximide. max response, %. 12% of 300,000 active. cell reporter, cycloheximide protein synthesis inhibition counterscreen; in the data active means max response mostly above about 13%, no sharp cut-off; inactive means mostly below about 14%; further: read at 38.3 µM for the half of the compounds with a filed dose; 0% is about no effect
HCV inh = inhibitors of hepatitis C virus infection; Huh7.5.1 HCVcc-Cre infection, luciferase reporter, 44 h; Potency, µM (top dose mostly 41.8 µM), for the others: at the highest dose activity change, negative = inhibition, hits mostly inhibitors; 3.4% of 340,000 active; AID 651820; further: potency means the concentration at half of the fitted maximal effect; on the % scale 0 is the no-effect control and ±100 the full control effect
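Infectious HCV cell culture screen: compound-treated cells (1,000/well, pre-plated 4 h) are infected with HCVcc-Cre at roughly 0.5 moi and grown 44 h. Infection is quantified by luciferase signal after 15 min substrate incubation at room temperature.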
Pf growth 96h = P. falciparum growth inhibition at 96 hour, primary screen for plastid delayed-death inhibitors; P. falciparum luciferase reporter growth, 96 h; Potency, µM (titrated, usually from 28.7 µM), for the others: at the highest dose activity change, negative = inhibition, usual class: inhibitors; 6.9% of 320,000 active; further: potency means the concentration at half of the fitted maximal effect; on the % scale 0 is the no-effect control and ±100 the full control effect
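Compounds incubated with erythrocytes infected by luciferase-expressing P. falciparum (2% hematocrit, 0.05% parasitemia final) for 96 hours, 37 C in 5% CO2. Growth inhibition scored as decreased luciferase luminescence.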
Shiga inhibitor = blocks Shiga toxin action in Vero cells; Vero cells, Shiga toxin protein synthesis inhibition reporter; inhibition, % at 38.7 µM; 9.2% of 290,000 active; AID 2315; in the data active means inhibition mostly above about 28%, no sharp cut-off; inactive means mostly below about 43%; further: 0% is about no effect
The depositor's hits bear a star; ? = inconclusive; · = not tested or not shown; + = active, no number; [ ] = remark or other dose. Unless noted, the call rests on the fitted dose curve; in most records, active means well fitted curve in the direction sought with a large enough effect; inconclusive means small, poorly fitted or top-dose-only effect, or another doubt; inactive means no such curve, though single readings can be large; an effect the other way counts as inactive or inconclusive.

SMILES | Pf growth 48h | AMA1 RON2 block | CHX counter | HCV inh | Pf growth 96h | Shiga inhibitor
CCCCN(C(=O)c1cc(CC)c(C)s1)c1c(N)n(CCC)c(=O)[nH]c1=O | -15% | 2% | · | 7% | 21% | ·
N/C(=N\c1nc2c(c(=O)[nH]1)CCCC2)Nc1ccc(Oc2ccccc2)cc1 | ? | 2% | -5 | 5% | 8.3µM* | -8
CCOC(=O)c1c(CC(C)C)csc1NC(=O)COC(=O)c1ccc(O)cc1 | ? | 2% | · | ? | 9.3µM* | ·
O=C(CN1CCN(c2ccccc2)CC1)NC(=O)NCc1ccco1 | -6% | -8% | -2 | -17% | -5% | 25
Cc1ccc(NC(=O)c2ccccc2)cc1 | 104% | -9% | 33* | 2% | 3% | 109*
CC(=O)Nc1ccc(S(=O)(=O)N2CCCC(C(=O)O)C2)cc1 (configuration not stated) | 1% | 6% | 10 | 14% | 8% | -9
CC(=NNC(=O)c1cc(C)oc1C)c1ccc(Br)s1 | · | -2%[11.6 µM] | · | 7% | · | ·
CCCCCCC(=O)N(O)C1CC(=O)N(c2ccc(C)cc2)C1=O (configuration not stated) | · | 16% | 13 | 0% | ? | 9
O=C(NCc1ccco1)C1CCCN1C(=O)Nc1ccc(Br)cc1 (configuration not stated) | -2% | -8% | -4 | -29% | -29% | -6
COc1ccc(CNc2cc(C)ccc2C)c(OC)c1OC | ? | -13% | 1 | ? | · | 9
CN(C)C1CN(Cc2cn(Cc3cccc(C(F)(F)F)c3)nn2)S(=O)(=O)C1 (configuration not stated) | · | -6% | · | · | · | ·
Cc1ccccc1OCc1nnc(SCC(=O)O)n1-c1ccccc1 | -5% | 18% | 1 | 15% | -8% | ·
COc1cc(CNC[C@H]2O[C@@H](n3ccc(N)nc3=O)[C@H](O)[C@@H]2O)ccc1OCc1ccc(C)cc1 | · | 11% | · | · | · | ·
COC(=O)c1cc(C(=O)N2CCc3ccccc32)cc([N+](=O)[O-])c1 | -1% | 0% | -2 | 13% | 0% | -4
COc1ccc(-n2nc(C(=O)NCC(=O)N3CCN(c4ccccc4)CC3)c3ccccc3c2=O)cc1OC | 0% | -15% | 22* | -23% | 16% | 43*
CCOC(=O)CSc1nc2ccccc2c(=O)n1Cc1ccco1 | -2% | -9% | -4 | 13µM* | 1% | -4
OC[C@@H]1CN(Cc2cccs2)C[C@H](n2cnc3c(NCc4ccco4)ncnc32)O1 | · | -9% | · | · | · | ·
CC(=O)N1[C@H](Cc2ccccc2)C=C[C@]1(C)C(=O)NCCN1CCOCC1 | 5% | -5% | 11* | -12% | ? | 23
CCCC(C)NC(=O)c1sc2nc3n(c(=O)c2c1C)CCC3 (configuration not stated) | 52% | 2% | 17* | -16% | 59%[5.75 µM] | 29
COc1ccc(-c2cc(C(F)(F)F)nc(S(=O)(=O)CCCC(=O)Nc3cc(C)on3)n2)cc1OC | ? | 3% | 25* | ? | ? | -1
Fc1ccc(NC(=S)NCCN2CCOCC2)c(F)c1F | 12% | 5% | 9 | 13% | 26% | 13
COc1ccc(CN2CCNC(=O)C2CC(=O)NCCCn2cccn2)cc1C (configuration not stated) | 3% | 12% | -1 | 10% | -9% | -4
CN(C(=O)c1cc(COc2ccc(F)cc2Cl)on1)C1CCCc2ccccc21 (configuration not stated) | ? | 9% | 1 | -21% | -2% | 6
CCCC(O)(c1ccc(Br)cc1)C(CN1CCOCC1)c1ccc(Cl)cc1 (configuration not stated) | 2.3µM* | -21% | 1 | ? | 39% | -11
COc1ccc(-n2c(=S)[nH]c3cc(C(=O)N4CCN(c5ccccc5)CC4)ccc3c2=O)c(OC)c1 | 3% | 13% | -4 | 2% | ? | -5
SMILES | Pf growth 48h | AMA1 RON2 block | CHX counter | HCV inh | Pf growth 96h | Shiga inhibitor
O=C(CCNC(=O)c1ccccc1)NNC(=O)COc1ccccc1Cl | · | 40% | · | 2% | · | ·
Cc1ccnc(NC(=O)c2cccc(NC(=O)c3ccccc3C)c2)c1 | 18% | 8% | 12 | -23% | 8% | 13
CN(C)Cc1c[nH]c2ccccc12 | ? | -4% | · | -1% | 9.3µM* | ·
COc1ccc(/C=C2/SC(=S)N(CCCC(=O)N3CCN(C)CC3)C2=O)cc1 | ? | ? | 12* | -28% | 13% | 35*
Fc1ccccc1CCNCc1cccc2ccccc12 | 3% | 7% | 18* | -11% | 0% | 26
O=C1CCC(C(=O)N2CCCCCC2)CN1CCc1ccc(Cl)cc1 (configuration not stated) | 8% | -13% | 8 | 6% | -16% | 85
CCOC(=O)c1cc(C(C)(C)C)oc1CNC(=O)c1c(C)oc2c1CCCC2 | 15µM* | -22% | 23 | ? | ? | 73*
COc1ccc(/C=N/NC(=O)OC(C)(C)C)cc1OC | ? | 14% | 14* | 11% | ? | +
Cc1nnc(Sc2cc(NCCCO)c([N+](=O)[O-])c3nonc23)s1 | 0% | 1% | 10 | 10µM* | ? | -3
CCCc1ccc(-c2cc(C(=O)NN3CCOCC3)c3ccccc3n2)cc1 | 89% | -1% | 20* | ? | 257% | 54
CSc1ccccc1OCc1cc(C(=O)NC2CCOC(C)(C)C2)no1 (configuration not stated) | -30% | 9% | 22* | · | ? | 97*
O=C(c1ccco1)N1CCN(C(c2cccs2)c2nnnn2C2CCCC2)CC1 (configuration not stated) | -16% | 18% | 0 | -7% | ? | -6
COc1ccccc1NS(=O)(=O)c1cc(NC(=O)Nc2cccc(C)c2)ccc1N1CCCCC1 | 3.7µM* | -6% | -2 | ? | 3.7µM* | 16
CC(C)CSC1=NSC2=NC(=O)/C(=C\c3coc4ccccc4c3=O)C(=N)N12 | 48% | 20% | 27* | 21% | -1% | 71*
O=C(Nc1cccnc1Cl)c1cc([N+](=O)[O-])ccc1Cl | -23% | 14% | 18 | -16% | ? | 21
CCCCN(C(=O)CC1CCCC1)c1c(N)n(CC(C)C)c(=O)[nH]c1=O | 9% | 11% | · | 12% | 60% | ·
COc1nc(NCCO)nc(Nc2ccccc2F)n1 | 125% | 3% | 34* | ? | ? | 83*
CCCCN(CC)C(=O)C1CCC(CNS(=O)(=O)c2cccc3nsnc23)CC1 (configuration not stated) | -12% | 14% | -10 | 5% | ? | -3
CC(C)Oc1cccc(C(=O)NC(=S)Nc2ccc(N3CCN(C)CC3)cc2)c1 | 13µM* | -5% | 26* | ? | 12µM* | 40
O=C(NNc1ccccc1)OCc1ccccc1 | · | -3% | · | · | · | ·
O=C1OCCC1(c1ccccc1)c1ccccc1 | -19% | 6% | · | 7% | ? | ·
CC(C)c1ccc(C(O)c2cnc(C(C)C)n2C)cc1 (configuration not stated) | ? | -3% | 36* | ? | -24% | 47*
